Shown are actives, neighbours in structure and some others; about 2.9% of the full set was active somewhere.
HEK293 cAMP ctrl = counter-screen for TSHR agonists: cAMP increase in parental HEK293. parental HEK293 CNG cAMP sensor, membrane potential fluorescence. Potency, µM (highest dose often 57.1 µM), for the others: top-dose activation, most hits filed as activators. 2.5% of 73,000 active. AID 938; active = well fitted activation curve with a large enough effect; inconclusive = small, poorly fitted or top-dose-only effect; inactive = no such curve, though single readings can be large or run the other way; also: % of control where 0% means no effect; nearly all actives have a fitted effect of over 55% in size
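Parental HEK 293 cells stably expressing a cAMP-gated CNG channel were loaded with membrane potential dye containing 100 uM RO 20-1724 for 60 min. Compound added for 30 min; depolarization read as fluorescence intensity at 590 nm.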
TSHR ag = TSH receptor (human) agonism | P16473 | HEK293-CNG-TSHR cells (CNG channel as cAMP sensor), membrane potential dye, cAMP | Potency, µM (titrated, usually from 57.1 µM), for inactives: top-dose activation, actives largely listed as activators | 0.48% of 73,000 active | AID 926; active = well fitted activation curve with a large enough effect in the main read-out, with a control signal flat, not every such curve was filed as active; inconclusive = small, poorly fitted or top-dose-only effect, or a change in a side signal; inactive = no such curve, though single readings can be large or run the other way; % of control where 0% means no effect;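 also: the control signal comes from parental cells without the receptor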
Target sequence (P16473 whole entry, looked up): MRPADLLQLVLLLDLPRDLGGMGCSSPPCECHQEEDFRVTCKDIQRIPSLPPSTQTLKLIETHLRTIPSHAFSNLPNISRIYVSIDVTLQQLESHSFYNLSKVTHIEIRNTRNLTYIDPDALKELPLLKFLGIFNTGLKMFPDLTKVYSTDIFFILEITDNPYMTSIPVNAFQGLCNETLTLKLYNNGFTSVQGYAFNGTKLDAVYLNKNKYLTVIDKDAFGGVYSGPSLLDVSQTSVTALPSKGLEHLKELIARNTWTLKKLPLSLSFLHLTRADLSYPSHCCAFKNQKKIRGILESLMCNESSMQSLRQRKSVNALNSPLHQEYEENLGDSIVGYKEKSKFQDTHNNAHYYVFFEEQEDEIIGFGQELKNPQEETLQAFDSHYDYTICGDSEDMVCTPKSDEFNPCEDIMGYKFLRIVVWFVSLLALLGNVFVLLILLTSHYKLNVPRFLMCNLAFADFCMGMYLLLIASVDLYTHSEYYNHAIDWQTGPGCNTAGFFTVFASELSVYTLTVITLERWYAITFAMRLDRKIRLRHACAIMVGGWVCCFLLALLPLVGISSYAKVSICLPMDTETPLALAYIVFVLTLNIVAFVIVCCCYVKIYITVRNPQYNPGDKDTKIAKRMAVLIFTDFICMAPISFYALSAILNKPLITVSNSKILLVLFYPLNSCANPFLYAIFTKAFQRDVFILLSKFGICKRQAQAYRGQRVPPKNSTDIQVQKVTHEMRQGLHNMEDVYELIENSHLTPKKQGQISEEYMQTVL
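HEK 293 cells stably expressing TSHR and a cAMP-gated CNG channel; parental CNG-only cells as counterscreen. Cells preloaded 60 min with membrane potential dye plus 100 uM RO 20-1724, then compound 30 min; fluorescence read at 590 nm.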
Numbers without * were called inactive; ? = inconclusive; / = no result shown; ! = not confirmed by another sample; [ ] = remark or other dose. Potency is read from the fitted curve at half-maximal effect.

SMILES	HEK293 cAMP ctrl	TSHR ag
C=C(C)[C@H]1[C@H]2OC(=O)[C@@H]1[C@]1(O)C[C@H]3O[C@]34C(=O)O[C@H]2[C@]14C	6%	-2%
CC(NS(=O)(=O)c1ccc(CCC(=O)N2CCN(C)CC2)cc1)c1ccccc1 (stereo not drawn)	4µM*	?
CCN1C[C@@]2(COC(=O)c3ccccc3N3C(=O)C[C@H](C)C3=O)CC[C@H](OC)[C@@]34[C@@H]5CC6[C@@H](OC)C[C@@](O)([C@H]5[C@H]6OC)C(O)([C@@H]13)[C@@H](OC)[C@H]24	-1%	2%
O=C(Oc1ccccc1)N1CCC2(CCN(Cc3ccccc3)CC2)CC1	20%	19%
CCN1C[C@@]2(C)CC[C@H](O)[C@@]34[C@@H]5C[C@H]6[C@H](O)[C@@H]5[C@](O)(C[C@@H]6OC)[C@H](C[C@@H]23)[C@H]14	1%	1%
CC(C)(C)n1c(O)c(C=Nc2ccc3c(c2)CCC3)c(=O)[nH]c1=O	25µM*	?
CCCC/C=C/[C@@H](NP(=O)(c1ccccc1)c1ccccc1)c1ccccc1OC	2µM*	?
Cc1c([C@@H](C)[C@H]2NC[C@H](C)C[C@@H]2O)ccc2c1C[C@@H]1[C@H]2CC=C2C[C@@H](O)CC[C@@]21C	0%[11.4 µM]	5%[11.4 µM]
[CH3][Hg][Cl]	-28%	?
CCCC/C(C)=C/[C@@H](NP(=O)(c1ccccc1)c1ccccc1)c1ccccc1	16µM*	?
CN(C)Cc1c[nH]c2ccccc12	-1%	16µM*!
COc1cc([C@@H](O)CN)ccc1O	-5%	5%
COC(=O)c1c(C)ccc2c(O)c3c(cc12)C(=O)c1c2c(cc(O)c1C3=O)[C@@]1(C)O[C@@](C)(O2)[C@@H](O)[C@H](N(C)C)[C@H]1O	5%[11.4 µM]	-3%[11.4 µM]
c1ccc2c(CCNC3=NCCC3)c[nH]c2c1	-3%	-3%
COc1ccccc1OCCCn1cc(C(=O)c2ccco2)c2ccccc21	32µM*	?
C[C@H]1CC[C@]2(NC1)O[C@@H]1C[C@@H]3[C@@H]4CC=C5C[C@H](O)CC[C@@]5(C)[C@H]4CC[C@@]3(C)[C@H]1[C@@H]2C	-3%	2%
COc1ccc2c(c1)c(CCN1CCOCC1)c(C)n2C(=O)c1cccc(Cl)c1Cl	10µM*	?
C[C@@]12CC[C@H](O[C@@H]3O[C@H](CO)[C@@H](O)[C@H](O)[C@@H]3O)C[C@@H]1CC[C@H]1[C@H]2CC[C@@]2(C)[C@@H](C3=CCOC3=O)CC[C@]12O	1%[11.4 µM]	-7%[11.4 µM]

Compound activity (PubChem)
